Measurements taken from PubChem BioAssay (Tox21).
Records with an inconclusive call do not appear. Calls of active or inactive are those of the source. Unless noted, calls follow the shape of the full dose curve.

Assays:
[1] = qHTS assay to identify small molecule agonists of the peroxisome proliferator-activated receptor delta (PPARd) signaling pathway - cell viability counter screen (AID 743211; active = well fitted curve in the direction sought with a large enough effect in the repeat runs; an effect the other way counts as inactive or inconclusive; also: % is scaled to controls: 0 for no effect and ±100 for the full control effect; nearly all actives have a fitted effect of over 55% in size)
How it was run: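 Viability was measured as CellTiter-Glo luminescence (30 min, room temperature) in the same wells as the beta-lactamase readout. GeneBLAzer PPARd UAS-bla HEK293H cells received compound after 5 h plating and were incubated 17 h at 37 C.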

[2] = qHTS assay to identify small molecule antagonists of the peroxisome proliferator-activated receptor delta (PPARd) signaling pathway - cell viability counter screen (AID 743213; active = well fitted curve in the direction sought with a large enough effect in the repeat runs; an effect the other way counts as inactive or inconclusive; also: % is scaled to controls: 0 for no effect and ±100 for the full control effect; nearly all actives have a fitted effect of over 50% in size)
How it was run: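 HEK293H PPARd UAS-bla cells, 5 h pre-incubation, compound + L165041 300 nM final, 17 h 37 C; B/G FRET substrate 2 h RT; then CellTiter-Glo 30 min RT, luminescence.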

[3] = molecular target: Bile acid receptor (Homo sapiens) (UniProt Q96RI1); assay: qHTS assay to identify small molecule antagonists of the farnesoid-X-receptor (FXR) signaling pathway (AID 743217; active = well fitted inhibition curve with a large enough effect in the signal ratio in the repeat runs, not every such curve was filed as active; the % refers to the signal ratio; also: % is scaled to controls: 0 for no effect and ±100 for the full control effect)
How it was run: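 In this cell-based antagonist screen, inhibition of CDCA-driven (50 uM final) UAS-beta-lactamase expression in HEK 293T cells was measured by FRET fluorescence following 16 h compound exposure at 37 °C.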

[4] = qHTS assay to identify small molecule agonists of the farnesoid-X-receptor (FXR) signaling pathway - cell viability counter screen (AID 743218; active = well fitted curve in the direction sought with a large enough effect in the repeat runs; an effect the other way counts as inactive or inconclusive; also: % is scaled to controls: 0 for no effect and ±100 for the full control effect; nearly all actives have a fitted effect of over 45% in size)
How it was run: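 After 16 h at 37 C with test compounds, FXR-bla HEK 293T cells were given LiveBLAzer B/G substrate for 2 h at RT and then CellTiter-Glo; luminescence was taken after 30 min.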

[5] = molecular target: Bile acid receptor (Homo sapiens) (UniProt Q96RI1); assay: qHTS assay to identify small molecule agonists of the farnesoid-X-receptor (FXR) signaling pathway (AID 743220; active = well fitted activation curve with a large enough effect in the signal ratio in the repeat runs, not every such curve was filed as active; the % refers to the signal ratio; also: % is scaled to controls: 0 for no effect and ±100 for the full control effect)
How it was run: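 Beta-lactamase reporter under UAS control in GeneBLAzer FXR HEK 293T cells (5000/well) measured with LiveBLAzer FRET substrate after 2 h at room temperature. Compound exposure lasted 16 h at 37C.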

[6] = qHTS assay to identify small molecule antagonists of the farnesoid-X-receptor (FXR) signaling pathway - cell viability counter screen (AID 743221; active = well fitted cell-killing curve with a large enough effect in the repeat runs, not every such curve was filed as active; also: % is scaled to controls: 0 for no effect and ±100 for the full control effect; nearly all actives have a fitted effect of over 50% in size)
How it was run: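 Cytotoxicity counter screen run in the FXR-bla reporter wells: HEK 293T cells exposed to compound with 50 uM (final) chenodeoxycholic acid for 16 h, 37 C, then viability measured by CellTiter-Glo luminescence after 30 min, room temperature.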

[7] = molecular target: Vitamin D3 receptor (Homo sapiens) (UniProt P11473); assay: qHTS assay to identify small molecule agonists of the vitamin D receptor (VDR) signaling pathway (AID 743222); also: % is scaled to controls: 0 for no effect and ±100 for the full control effect
How it was run: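 VDR-bla cells were seeded, left 4 h, treated with compounds in DMSO for 16 h, incubated 2 h at RT with B/G FRET substrate, and read for fluorescence.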

[8] = qHTS assay to identify small molecule agonists of the vitamin D receptor (VDR) signaling pathway - cell viability counter screen (AID 743224; active = well fitted curve in the direction sought with a large enough effect in the repeat runs; an effect the other way counts as inactive or inconclusive; also: series mostly up to about 63 µM; % is scaled to controls: 0 for no effect and ±100 for the full control effect; nearly all actives have a fitted effect of over 50% in size)
How it was run: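 Here cell health was gauged by luminescent ATP detection (CellTiter-Glo, 30 min RT) in VDR-bla cells that had been incubated with test compounds for 16 h at 37C and 5% CO2.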

[9] = qHTS assay to identify small molecule antagonists of the vitamin D receptor (VDR) signaling pathway - cell viability counter screen (AID 743225; active = well fitted curve in the direction sought with a large enough effect in the repeat runs; an effect the other way counts as inactive or inconclusive; also: % is scaled to controls: 0 for no effect and ±100 for the full control effect; nearly all actives have a fitted effect of over 50% in size)
How it was run: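 Cytotoxicity counter screen read by CellTiter-Glo luminescence (30 min, room temperature) in the same wells as the VDR-bla antagonist readout. HEK 293T VDR-UAS-bla cells had 16 h at 37C with compound and 3 nM (final) 1-alpha,25-dihydroxyvitamin D3, then 2 h with FRET substrate.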

[10] = qHTS assay to identify small molecule agonists of the NFkB signaling pathway - cell viability counter screen (AID 1159515); also: series mostly up to about 61 µM; % is scaled to controls: 0 for no effect and ±100 for the full control effect; nearly all actives have a fitted effect of over 55% in size
How it was run: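 5 hr compound treatment of NFkB-bla ME-180 cells (2,000/well, seeded overnight beforehand), followed by reporter substrate for 1.5 hr. CellTiter-Glo added afterward; luminescence after 30 min RT.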

[11] = qHTS assay to identify small molecule agonists of the endoplasmic reticulum stress response signaling pathway (AID 1159516; active = well fitted activation curve with a large enough effect in the signal ratio in the repeat runs, not every such curve was filed as active; the % refers to the signal ratio; also: % is scaled to controls: 0 for no effect and ±100 for the full control effect)
How it was run: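 Reporter HeLa cells (ESRE-beta-lactamase) underwent 5 hr compound incubation at 37 C and 5% CO2 in quantitative HTS format. Detection followed 2 hr of FRET substrate loading at room temperature.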

[12] = qHTS assay to identify small molecule agonists of the endoplasmic reticulum stress response signaling pathway - cell viability counter screen (AID 1159517)
How it was run: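 HeLa cells carrying an ESRE-driven beta-lactamase reporter receive compound for 5 hr at 37 C. Cell viability is then gauged with CellTiter-Glo by luminescence, 30 min at room temperature.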

[13] = qHTS assay to identify small molecule antagonists of the retinoid-related orphan receptor gamma (ROR-gamma) signaling pathway - cell viability counter screen (AID 1159520; active = well fitted curve in the direction sought with a large enough effect in the repeat runs; an effect the other way counts as inactive or inconclusive)
How it was run: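 Cytotoxicity was read from cellular ATP (CellTiter-Glo luminescence) after 16 hr at 37 C with 1 uM doxycycline induction. The inducer was added 2 hr after compound transfer to Tet-on ROR gamma CHO cells.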

[14] = molecular target: Nuclear receptor ROR-gamma (Homo sapiens) (UniProt P51449); assay: qHTS assay to identify small molecule antagonists of the retinoid-related orphan receptor gamma (ROR-gamma) signaling pathway (AID 1159521; active = well fitted curve in the direction sought with a large enough effect in the repeat runs; an effect the other way counts as inactive or inconclusive)
How it was run: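 Antagonist read-out: drop in luminescence (ONE-Glo) from an RORE-LUC reporter in CHO cells with doxycycline-inducible ROR-gamma; 2 hr compound pretreatment, 1 uM doxycycline, 16 hr incubation at 37 C.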

[15] = qHTS assay to identify small molecule agonists of the AP-1 signaling pathway (AID 1159526); also: % is scaled to controls: 0 for no effect and ±100 for the full control effect
[16] = molecular target: Retinoic acid receptor RXR-alpha (Homo sapiens) (UniProt P19793); assay: qHTS assay to identify small molecule agonists of the RXR signaling pathway (AID 1159527); also: % is scaled to controls: 0 for no effect and ±100 for the full control effect; nearly all actives have a fitted effect of over 35% in size
How it was run: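 Agonist-mode beta-lactamase reporter assay: HEK 293T RXR-alpha-UAS-bla cells treated 16 hr at 37 C with compounds, 9-cis retinoic acid as positive control. LiveBLAzer FRET substrate, 405 nm excitation, 460/530 nm emission.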

[17] = molecular target: Peroxisome proliferator-activated receptor delta (Homo sapiens) (UniProt Q03181); assay: qHTS assay to identify small molecule agonists of the peroxisome proliferator-activated receptor delta (PPARd) signaling pathway (AID 743212); also: % is scaled to controls: 0 for no effect and ±100 for the full control effect
How it was run: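 HEK293H PPARd-bla cells; 5 h preincubation 37 C/5% CO2; compound (DMSO) 37 C; LiveBLAzer B/G FRET substrate 2 h RT; fluorescence intensity.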

[18] = molecular target: Peroxisome proliferator-activated receptor delta (Homo sapiens) (UniProt Q03181); assay: qHTS assay to identify small molecule antagonists of the peroxisome proliferator-activated receptor delta (PPARd) signaling pathway (AID 743215; active = well fitted inhibition curve with a large enough effect in the signal ratio in the repeat runs, not every such curve was filed as active; the % refers to the signal ratio)
How it was run: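 With L165041 present at 300 nM final, compounds were incubated 17 h at 37 C on PPARd UAS-bla HEK293H cells. A FRET-based beta-lactamase substrate was then applied for 2 h at room temperature and fluorescence intensity recorded.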

[19] = qHTS assay to identify small molecule agonists of the AP-1 signaling pathway - cell viability counter screen (AID 1159525); also: nearly all actives have a fitted effect of over 55% in size
How it was run: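 Luminescent ATP readout (Cell Titer Glo, 30 min RT), normalised to DMSO and tetra n-octyl ammonium bromide controls. Cells were ME-180 AP-1-bla in 0.5% dialyzed FBS Opti-MEM, with a 5 h, 37 °C compound exposure.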

[20] = molecular target: Vitamin D3 receptor (Homo sapiens) (UniProt P11473); assay: qHTS assay to identify small molecule antagonists of the vitamin D receptor (VDR) signaling pathway (AID 743223; active = well fitted inhibition curve with a large enough effect in the signal ratio in the repeat runs, not every such curve was filed as active; the % refers to the signal ratio; also: % is scaled to controls: 0 for no effect and ±100 for the full control effect)
How it was run: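 Antagonist mode: compound added to VDR-bla cells alongside agonist 1alpha,25-dihydroxyvitamin D3 (3 nM final), incubation 16 h at 37C. Read-out is LiveBLAzer FRET fluorescence, 2 h at room temperature.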

Peroxisome proliferator-activated receptor delta (Homo sapiens), sequence (Q03181 whole entry, looked up): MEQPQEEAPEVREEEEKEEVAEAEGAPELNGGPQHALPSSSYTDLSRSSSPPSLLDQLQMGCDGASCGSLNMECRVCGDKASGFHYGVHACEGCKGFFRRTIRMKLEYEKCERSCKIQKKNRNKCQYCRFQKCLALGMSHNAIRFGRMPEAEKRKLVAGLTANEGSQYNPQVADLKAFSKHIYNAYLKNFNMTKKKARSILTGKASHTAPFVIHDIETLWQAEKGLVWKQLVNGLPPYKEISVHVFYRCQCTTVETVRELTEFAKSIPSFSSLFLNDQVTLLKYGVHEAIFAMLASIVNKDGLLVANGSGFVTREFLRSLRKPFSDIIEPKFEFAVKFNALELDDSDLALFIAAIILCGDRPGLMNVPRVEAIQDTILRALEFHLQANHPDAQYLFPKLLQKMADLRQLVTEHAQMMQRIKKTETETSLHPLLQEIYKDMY
Retinoic acid receptor RXR-alpha (Homo sapiens), sequence (P19793 whole entry, looked up): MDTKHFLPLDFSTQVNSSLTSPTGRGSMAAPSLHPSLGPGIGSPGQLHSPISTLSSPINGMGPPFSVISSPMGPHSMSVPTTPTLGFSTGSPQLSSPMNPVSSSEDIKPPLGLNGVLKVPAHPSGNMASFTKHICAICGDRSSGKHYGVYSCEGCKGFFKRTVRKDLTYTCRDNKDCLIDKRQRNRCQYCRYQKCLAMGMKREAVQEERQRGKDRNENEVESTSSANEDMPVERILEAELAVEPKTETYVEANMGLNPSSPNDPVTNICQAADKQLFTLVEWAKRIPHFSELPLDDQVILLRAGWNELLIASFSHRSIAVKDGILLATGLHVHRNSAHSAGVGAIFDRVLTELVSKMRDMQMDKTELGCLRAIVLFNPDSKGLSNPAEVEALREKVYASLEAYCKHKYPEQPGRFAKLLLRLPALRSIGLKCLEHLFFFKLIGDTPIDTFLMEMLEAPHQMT
Bile acid receptor (Homo sapiens), sequence (Q96RI1 whole entry, looked up): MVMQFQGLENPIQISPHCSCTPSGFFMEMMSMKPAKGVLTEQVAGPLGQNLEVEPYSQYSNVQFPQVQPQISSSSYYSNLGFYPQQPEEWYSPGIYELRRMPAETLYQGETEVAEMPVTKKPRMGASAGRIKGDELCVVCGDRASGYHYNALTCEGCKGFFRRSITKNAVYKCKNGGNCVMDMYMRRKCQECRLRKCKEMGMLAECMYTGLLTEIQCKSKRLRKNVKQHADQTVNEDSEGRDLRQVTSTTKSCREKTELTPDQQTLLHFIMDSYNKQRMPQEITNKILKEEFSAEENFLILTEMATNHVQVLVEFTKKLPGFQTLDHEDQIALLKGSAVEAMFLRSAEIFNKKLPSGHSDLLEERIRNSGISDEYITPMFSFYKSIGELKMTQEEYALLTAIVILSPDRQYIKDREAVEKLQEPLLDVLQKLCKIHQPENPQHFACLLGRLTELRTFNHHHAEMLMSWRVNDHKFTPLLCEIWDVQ
Vitamin D3 receptor (Homo sapiens), sequence (P11473 whole entry, looked up): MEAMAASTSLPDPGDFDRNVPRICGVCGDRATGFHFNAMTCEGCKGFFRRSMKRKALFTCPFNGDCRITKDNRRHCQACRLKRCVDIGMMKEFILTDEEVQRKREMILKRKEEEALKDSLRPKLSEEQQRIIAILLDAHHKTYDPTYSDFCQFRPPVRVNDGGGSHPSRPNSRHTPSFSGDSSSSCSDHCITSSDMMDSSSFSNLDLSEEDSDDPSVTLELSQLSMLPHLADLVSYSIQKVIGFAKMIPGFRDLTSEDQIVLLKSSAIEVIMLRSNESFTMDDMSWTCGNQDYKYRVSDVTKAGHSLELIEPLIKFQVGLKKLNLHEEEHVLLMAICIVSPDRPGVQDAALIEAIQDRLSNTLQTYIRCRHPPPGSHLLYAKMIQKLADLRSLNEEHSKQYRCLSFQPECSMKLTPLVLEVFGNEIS

CCCCCCCCN1CCCC1=O
inactive: outcome [1] | outcome [2] | outcome [3] | outcome [4] | outcome [5] | outcome [6] | outcome [7] | outcome [8] | outcome [9] | outcome [10] | outcome [11] | outcome [12] | outcome [13] | Potency [14] | outcome [15] | Potency [16]

[O-][n+]1cccc(CO)c1
inactive: outcome [1] | outcome [17] | outcome [18] | outcome [4] | outcome [6] | outcome [7] | outcome [8] | outcome [9] | outcome [10] | outcome [11] | outcome [12] | outcome [13] | outcome [19] | outcome [15] | Potency [16]

c1ccc(Cc2ccccc2)cc1
inactive: outcome [1] | outcome [2] | outcome [3] | outcome [5] | outcome [6] | outcome [7] | outcome [8] | outcome [9] | outcome [10] | outcome [11] | outcome [12] | outcome [13] | Potency [14] | outcome [15] | Potency [16]

CN(C)CCCCCCN(C)C
inactive: outcome [1] | outcome [3] | outcome [4] | outcome [5] | outcome [6] | outcome [7] | outcome [20] | outcome [8] | outcome [10] | outcome [11] | outcome [12] | outcome [13] | outcome [19] | outcome [15] | Potency [16]

CCOCC(C)O (configuration not stated)
inactive: outcome [1] | outcome [17] | outcome [18] | outcome [3] | outcome [4] | outcome [5] | outcome [6] | outcome [7] | outcome [8] | outcome [10] | outcome [11] | outcome [12] | outcome [13] | Potency [14] | outcome [15] | Potency [16]

Nc1ccn([C@@H]2O[C@H](CO)[C@@H](O)C2O)c(=O)n1 (some centres not stated)
inactive: outcome [1] | outcome [17] | outcome [18] | outcome [3] | outcome [4] | outcome [5] | outcome [6] | outcome [7] | outcome [8] | outcome [9] | outcome [10] | outcome [11] | outcome [12] | outcome [13] | outcome [19] | outcome [15] | Potency [16]

O=CN(CCO)CCO
inactive: outcome [17] | outcome [18] | outcome [4] | outcome [6] | outcome [7] | outcome [20] | outcome [8] | outcome [10] | outcome [11] | outcome [12] | outcome [13] | Potency [14] | outcome [15] | Potency [16]

Cc1ncc(COP(=O)(O)O)c(C=O)c1O
inactive: outcome [1] | outcome [17] | outcome [2] | outcome [6] | outcome [7] | outcome [20] | outcome [8] | outcome [9] | outcome [10] | outcome [11] | outcome [12] | outcome [13] | outcome [19] | outcome [15] | Potency [16]

CC(C)[C@H]1CC[C@@H](C)CC1=O
inactive: outcome [1] | outcome [2] | outcome [6] | outcome [8] | outcome [9] | outcome [10] | outcome [11] | outcome [12] | outcome [13] | Potency [14] | outcome [15] | Potency [16]

CCCCCCC1CCC(=O)O1 (configuration not stated)
inactive: outcome [17] | outcome [2] | outcome [18] | outcome [6] | outcome [7] | outcome [8] | outcome [10] | outcome [11] | outcome [12] | outcome [13] | Potency [14] | outcome [15]

C[C@H]1[C@H](NC(=O)/C(=N/OC(C)(C)C(=O)O)c2csc(N)n2)C(=O)N1S(=O)(=O)O (stereo in doubt)
inactive: outcome [1] | outcome [2] | outcome [3] | outcome [4] | outcome [5] | outcome [6] | outcome [10] | outcome [11] | outcome [12] | outcome [13] | Potency [14] | outcome [15] | Potency [16]

CC(N)C12CC3CC(CC(C3)C1)C2 (configuration not stated)
inactive: outcome [1] | outcome [17] | outcome [2] | outcome [18] | outcome [3] | outcome [4] | outcome [5] | outcome [6] | outcome [7] | outcome [8] | outcome [9] | outcome [10] | outcome [11] | outcome [12] | outcome [13] | outcome [19] | outcome [15] | Potency [16]

O=C(O)CNC(=O)c1ccccc1
inactive: outcome [17] | outcome [2] | outcome [4] | outcome [6] | outcome [8] | outcome [9] | outcome [10] | outcome [11] | outcome [12] | outcome [13] | outcome [19] | outcome [15] | Potency [16]

CC(=O)c1ccccc1[N+](=O)[O-]
inactive: outcome [1] | outcome [17] | outcome [2] | outcome [18] | outcome [4] | outcome [6] | outcome [20] | outcome [8] | outcome [10] | outcome [11] | outcome [12] | outcome [13] | Potency [14] | outcome [15] | Potency [16]

CC(C)C[C@@H](N)C(=O)O
inactive: outcome [1] | outcome [17] | outcome [2] | outcome [18] | outcome [3] | outcome [5] | outcome [6] | outcome [7] | outcome [20] | outcome [9] | outcome [10] | outcome [11] | outcome [12] | activity, negative = cytotoxicity [13] 3.47% [at 19 µM] | viability change, negative = cytotoxic [19] -0.425% [at 15.8 µM] | activation [15] -5.77% [at 15.8 µM] | activation [16] 4.08% [at 15.8 µM]

CC(=O)O[C@@]12CO[C@@H]1C[C@H](O)[C@@]1(C)C(=O)[C@H](O)C3=C(C)[C@@H](OC(=O)[C@H](O)[C@@H](NC(=O)OC(C)(C)C)c4ccccc4)C[C@@](O)([C@@H](OC(=O)c4ccccc4)[C@H]21)C3(C)C
inactive: outcome [17] | outcome [2] | outcome [18] | outcome [4] | outcome [5] | outcome [6] | outcome [7] | outcome [8] | outcome [9] | outcome [10] | outcome [11] | outcome [12] | outcome [13] | outcome [19] | outcome [15]

CCCCOC(=O)CCC(C)=O
inactive: outcome [1] | outcome [17] | outcome [4] | outcome [6] | outcome [20] | outcome [9] | outcome [10] | outcome [12] | outcome [13] | Potency [14] | outcome [19] | outcome [15] | Potency [16]

CC[N+](CC)(CC(=O)Nc1c(C)cccc1C)Cc1ccccc1 (tested in a mixture with another compound)
inactive: outcome [1] | outcome [2] | outcome [4] | outcome [6] | outcome [8] | outcome [10] | outcome [11] | outcome [12] | outcome [13] | outcome [19] | outcome [15]
